Only a selection was taken, and hits are over-represented in it overall.
Pf Dd2 growth – Plasmodium falciparum Dd2 growth inhibition; P. falciparum Dd2 growth, SYBR Green, 72 h; Potency, µM (highest dose often 28.9 µM), without a hit: at the top dose activity, negative = inhibition, most hits filed as inhibitors; hit rate 4.3% among 120,000; active means well fitted inhibition curve with a large enough effect;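 further: plate controls were DMSO vehicle for no effect and reference drug for full effect; nearly all actives have a fitted effect of over 65% in size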
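Readout: SYBR Green fluorescence, 485 nm excitation, 535 nm emission, after ~16 h lysis at 37C. Before that, Dd2-infected red cells (2.5% hematocrit) grew 72 h with compound, 29 uM top final concentration.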
Numbers without * were called inactive; i = inactive; [ ] = another dose, or the depositor's remark. Potency means the concentration at half of the fitted maximal effect.

SMILES	Pf Dd2 growth
O=C1NC(C(=O)NCc2cccc(C(F)(F)F)c2)Cn2cccc21 (centres undefined)	i
COc1ccc2[nH]cc(CCNC(=O)c3cnn(-c4ccc(C)cc4)c3C3CCN(C(=O)OC(C)(C)C)CC3)c2c1	3.2µM*
COc1cccc(-c2cc(-c3c(C)noc3C)c3cncn3c2)c1	5.6µM*
COc1ccccc1NC(=O)C1=C(C)Nc2c(C(=O)Nc3ccc(C)cc3)cnn2C1c1cccc(OC)c1OC (centres undefined)	13%
Cc1nc2cccnc2n1CC1CCCN(C(=O)Nc2ccc(C(F)(F)F)cc2)C1 (centres undefined)	i
CC1CCN(C(=O)CSc2n[nH]c(-c3ccc(F)cc3)n2)CC1	-3%
CNC(=O)[C@@H]1C[C@H](Oc2cccnc2)CN1C(=O)C1CCCC1	2%
COc1cc(NC(=O)Cn2c(-c3cnccn3)nc(C)c(CCO)c2=O)cc(OC)c1OC	8%
COc1cccc(-c2noc(-c3ccc(NCCn4cccn4)nc3)n2)c1OC	13µM*
FC(F)(F)c1ccc(N2C3CCC2CN(Cc2cccc(-c4cccnc4)c2)C3)cc1	11µM*
CCc1ccc(C2NC(=O)c3[nH]nc(-c4cccc(OC)c4)c32)cc1 (centres undefined)	-10%
CCN(CC1CCCN(CCc2cccc(OC)c2)C1)C(=O)CN1CCCC1=O (centres undefined)	-11%
CCOc1ccc(CNC(=O)c2cnc(SC)nc2CC)cc1	i[5.79 µM]
CC1=C[C@@H](CNC(=O)CCC(=O)O)[C@H](C(C)C)C[C@H]1Cc1nc2ccc(C)cc2[nH]1	3%[44.1 µM]
O=C(Nc1ccc(Cl)cc1)N1CCC2(C1)C(=O)N(CCc1ccccc1)c1ccccc12 (centres undefined)	4.5µM*
CC(C)C[C@@H]1N[C@H](C(=O)NC2CCC2)Cc2c[nH]c3cccc1c23	-16%[44.1 µM]
Cc1ccc(-c2cc3c(n2-c2ccc(C)cc2)CC(C)(C)CC3=O)cc1	-25%[5.79 µM]
CCc1nc2c(c(-c3ccc(OC)cc3)n1)CN(C(=O)c1ccc(OC)cc1)CC2	-15%
CCCCS(=O)(=O)c1oc(-c2ccc(F)cc2)nc1S(=O)(=O)c1ccc(C)cc1	-3%
CC(=O)N(C)CCc1noc(C2CN(C(=O)c3c(C)noc3C)C2)n1	1%
COc1cccc(C(=O)N2CCC(N3CC4CC(C3)[C@H]3CCCC(=O)N3C4)CC2)c1 (some centres undefined)	-5%
CC(C)N1C(=O)C2(CCCC2)C1C(=O)NCCCN1CCCC1 (centres undefined)	-6%
O=C(NCc1cc(-c2ccccn2)no1)[C@H]1CNC[C@@H](C(=O)N2CCOCC2)C1	8%
COCCNC(=O)c1nc2sccn2c1Br	1%[44.1 µM]
Cc1cn2cc(C(=O)N3CCCC4(C3)C(=O)N(C)c3ccccc34)ccc2n1 (centres undefined)	-14%
SMILES	Pf Dd2 growth
Cc1ccc(-n2c(C3CCN(C(=O)c4ccc5c(c4)OCO5)CC3)n[nH]c2=O)cc1	-24%
COc1ccc(C(=O)N2CCC3(CC2)NC(=O)N(c2cccc(F)c2)N3)cc1F	i
COCCC1(CO)CCCN(C(=O)c2cc(C3CC3)[nH]n2)C1 (centres undefined)	-6%
CC(C)CNC(=O)C1c2ccccc2C(=O)N(C2CCCC2)C12CCCC2 (centres undefined)	-26%
COc1ccc(C(=O)N2CCC(N3C(=O)C4(CCCC4)C3c3ccccc3)CC2)cc1 (centres undefined)	-11%
Cn1cc(CN2CCc3c([nH]n(CCO)c3=O)C2)c(-c2ccccc2)n1	-9%
CCC1=C(C(=O)OC)C(c2ccccc2)N2C(CC(=O)N(C)Cc3ccccc3)=CSC2=N1 (centres undefined)	-24%
CN(CC1CCOC1)S(=O)(=O)c1cc(F)cc(F)c1 (centres undefined)	15%[5.79 µM]
O=C(Cc1c[nH]c2ncc(-c3ccccc3F)cc12)NCc1cccnc1	-2%[44.1 µM]
Cc1ccc(-n2cc(CN3CCC(CCO)CC3)c(-c3cccc(C)c3)n2)cc1	10µM*
CCN1CCN(Cc2c(O)ccc3c(C)c(-c4ccc(OC)cc4)c(=O)oc23)CC1	5µM*
CS(=O)(=O)N1CCNC[C@@H]1C(=O)N[C@@H](CC1CCCCC1)C(N)=O	-22%[44.1 µM]
Cc1ccc(C(=O)N2CCCC(c3nc(CCOCC4CCCC4)no3)C2)cn1 (centres undefined)	-13%
CS(=O)(=O)N1CCCN(C(=O)C2CC2)c2ccccc21	5%
CCOCCCNC(=O)C1Cn2cccc2C(=O)N1 (centres undefined)	20%
CN(C)c1ccc(C(CNS(=O)(=O)c2ccc(Cl)cc2)N2CCOCC2)cc1 (centres undefined)	-23%
CCN1C(=O)Cc2cc(C(=O)NCc3ccc4c(c3)OCO4)ccc21	i
O=c1oc2c(CN3CCN(CCO)CC3)c(O)ccc2cc1-c1ccccc1	-17%
COCCOC1CN(C2CCN(Cc3cccc(F)c3)CC2)C12CCCCC2 (centres undefined)	3.5µM*
CCc1ccc(NC(=O)CC2C(=O)N(c3ccc(C)cc3)C(=O)N2CCc2ccncc2)cc1 (centres undefined)	6.3µM*
CN1CCC(N2CC[C@H]3COC(=O)N3c3cc(F)ccc3C2)CC1	-2%[44.1 µM]
CN(Cc1ccc(F)cc1)C(=O)Nc1ccc(Cl)cc1	i
CCOCCCNC(=O)C1CCCN(c2ncnc3onc(C)c23)C1 (centres undefined)	1%
Cc1[nH]c2ccccc2c1C1(O)C(=O)N(Cc2ccccc2)c2ccc(Cl)cc21 (centres undefined)	10µM*
CCOc1ccccc1NC(=O)Cn1c(=O)n(Cc2ccco2)c(=O)c2cccnc21	11µM*
SMILES	Pf Dd2 growth
CCS(=O)(=O)Nc1ccc(C)n(CC(=O)N2CCN(CC(C)C)CC2)c1=O	2%
CCc1ccccc1NC(=O)CSc1nc(-c2cccc(Cl)c2)nc2c1Cc1c(CO)cnc(C)c1O2	-1%
Cn1c(C(=O)NCCc2ccccn2)nc2nc(-c3ccccc3)c(Cl)cc21	i
COc1ccc(CN2CCNc3cc(-c4ccnc(C)c4)ncc3C2)cc1O	-4%[44.1 µM]
COC(=O)c1c(NC(=O)/C=C/c2ccc(OC)c(OC)c2)sc2c1CCC2	6%
O=C(Nc1c(C(=O)N2CCN(c3ccccc3)CC2)oc2ccccc12)c1ccc(Br)o1	10µM*
O=C(Nc1cccc(-n2cccn2)c1)C1CCCN1C(=O)C1CCCCC1 (centres undefined)	-14%
Cc1cc(C(F)(F)F)nn1CC(=O)N1CCCCCCNC(=O)CC1	-17%
O=C(Nc1cccc(-c2nnc3n2CCCC3)c1)c1nccc2ccccc12	4.5µM*
COCCN1C(=O)CS(=O)(=O)C12CCN(C(=O)C1CC1)CC2	7%
CCCCOc1ccccc1C1CC(=O)Nc2ccc3ccccc3c21 (centres undefined)	14µM*
Cc1ccc(-c2nnc(C3CN(C(=O)c4cc(C)nn4C)CC34CCOCC4)o2)cc1 (centres undefined)	i
O=C1Nc2ccccc2CN(CC2CCCCC2)C12CCNCC2	11µM*
CCCOc1ccc(-c2nn(-c3ccccc3)cc2C2NC(=O)NC(C)=C2C(=O)OC)cc1C (centres undefined)	10µM*
COc1cccc(CN2C(=O)C3(SCC(=O)N3c3ccc(F)cc3)c3ccccc32)c1 (centres undefined)	i
CC(C)CCNC(=O)C1C(c2cccc(NC(=O)c3ccco3)c2)OC(=O)N1Cc1ccccc1 (centres undefined)	i

Screening results (PubChem)
